Laboratory results taken from PubChem BioAssay (NCATS).
Several values for one entry are separate records, joined by “and”; a condition that tells them apart may be missing. Identical values can stand only once. Results filed as inconclusive are left out. Entries that show only a call come without a potency. Activity calls are given as the source filed them. Unless noted, calls come from the whole dose curve; as a rule, active = well fitted curve in the direction sought with a large enough effect; inconclusive = small, poorly fitted or top-dose-only effect, or another doubt; inactive = no such curve, though single readings can be large; an effect the other way counts as inactive or inconclusive.

Experiments:
[1] = qHTS for compounds that reverse cellular toxicity of Amyloid beta (A-beta) peptide in yeast: LOPAC Validation Assay (AID 720559)
In short: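 OD600 growth readout after 48 hr at 30 C; A-beta-toxic yeast plus pinned compounds in medium. Normalization: DMSO = negative, equimolar FeCl3 + clioquinol = positive.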

[2] = qHTS for Activators of Parkin Expression: LOPAC Validation Assay (NLuc Reporter) (AID 720572)
In short: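 Neuronal line stably carrying a FLuc/NLuc coincidence reporter under the Parkin promoter, seeded 24 h, then dosed in 7-point series for 24 h at 37 C. NLuc luminescence read after FLuc; normalized to DMSO and positive control (100%).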

[3] = qHTS for Activators of Parkin Expression: LOPAC Validation Assay (FLuc Reporter) (AID 720573)
In short: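 FLuc luminescence read-out from a neuronal line expressing a Parkin-promoter-driven coincidence reporter. Cells treated 24 h at 37 C, 5% CO2 with compounds at 7 concentrations; signal increase normalized to DMSO and positive control.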

[4] = qHTS assay for small molecule agonists of the antioxidant response element (ARE) signaling pathway measured by Nrf2-dependant transcriptional activity (AID 720636; active = well fitted curve in the direction sought with a large enough effect in the repeat runs; an effect the other way counts as inactive or inconclusive;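 note: HepG2 cells with an ARE-driven luciferase reporter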)
In short: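 First, ARE-luc HepG2 cells attached for 6 hr at 37 C in 1% dialyzed FBS medium. Next, compound or DMSO was added and incubated 16 hr. Finally, ONE-Glo reagent was added and luminescence measured after 30 min.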

[5] = qHTS assay for small molecule agonists of the antioxidant response element (ARE) signaling pathway measured by Nrf2-dependant transcriptional activity - cell viability counter screen (AID 720653; active = well fitted curve in the direction sought with a large enough effect in the repeat runs; an effect the other way counts as inactive or inconclusive); details: ARE-bla HepG2 viability, CellTiter-Glo ATP luminescence, 16 h; max response: stronger effect = lower value
In short: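 ARE-bla HepG2 cells (2,000/well) rested 5 hrs at 37C/5% CO2, then exposed to compounds in DMSO for 16 hrs. Viability was read in the same wells as intracellular ATP by luminescence, 30 min at room temperature after reagent addition.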

[6] = target: T1, Hexokinase-4 (Homo sapiens) + Glucokinase regulatory protein (Homo sapiens) (UniProt P35557+Q14397); test: qHTS assay for inhibitors of recombinant human GCK-GKRP interaction: Diaphorase-coupled assay (AID 743205)
T1 sequence (P35557 whole entry, looked up): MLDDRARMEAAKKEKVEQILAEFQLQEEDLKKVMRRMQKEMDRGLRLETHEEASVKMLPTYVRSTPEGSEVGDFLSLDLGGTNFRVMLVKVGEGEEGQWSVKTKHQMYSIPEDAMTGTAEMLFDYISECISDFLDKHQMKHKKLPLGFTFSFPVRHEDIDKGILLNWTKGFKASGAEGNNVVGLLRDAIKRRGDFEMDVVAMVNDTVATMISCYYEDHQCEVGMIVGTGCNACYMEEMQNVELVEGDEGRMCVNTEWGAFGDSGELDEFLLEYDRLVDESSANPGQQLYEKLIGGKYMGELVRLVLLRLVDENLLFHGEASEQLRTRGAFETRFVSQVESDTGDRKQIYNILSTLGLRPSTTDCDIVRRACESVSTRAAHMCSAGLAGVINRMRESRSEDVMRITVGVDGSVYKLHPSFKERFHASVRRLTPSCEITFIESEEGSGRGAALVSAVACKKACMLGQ
T1 sequence (Q14397 whole entry, looked up): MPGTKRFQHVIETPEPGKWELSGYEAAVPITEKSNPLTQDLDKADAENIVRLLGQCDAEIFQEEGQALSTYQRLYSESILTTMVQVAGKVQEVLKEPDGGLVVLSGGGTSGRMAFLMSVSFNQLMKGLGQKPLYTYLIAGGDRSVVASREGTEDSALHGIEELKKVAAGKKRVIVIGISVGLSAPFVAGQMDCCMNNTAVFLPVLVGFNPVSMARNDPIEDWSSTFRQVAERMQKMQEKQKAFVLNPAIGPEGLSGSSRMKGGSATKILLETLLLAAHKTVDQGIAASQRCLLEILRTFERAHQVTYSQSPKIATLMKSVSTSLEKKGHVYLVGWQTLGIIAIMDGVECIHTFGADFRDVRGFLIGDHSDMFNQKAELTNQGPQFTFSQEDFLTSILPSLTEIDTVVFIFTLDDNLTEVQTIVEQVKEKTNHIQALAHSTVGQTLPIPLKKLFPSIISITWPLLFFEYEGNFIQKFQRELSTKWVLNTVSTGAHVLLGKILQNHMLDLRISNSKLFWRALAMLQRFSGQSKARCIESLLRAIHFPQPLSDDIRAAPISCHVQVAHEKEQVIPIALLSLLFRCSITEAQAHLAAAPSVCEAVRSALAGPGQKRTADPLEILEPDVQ
In short: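 Resorufin fluorescence (525/590 nm), read each minute over 30 min, reports GCK activity coupled via G6PDH and diaphorase. Reaction: 10 nM GST-GCK, 10 nM FLAG-GKRP, 5 mM glucose, 0.4 mM ATP, 0.15 mM NADP+, 0.1 mM resazurin.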

[7] = target: T1, Hexokinase-4 (Homo sapiens) + Glucokinase regulatory protein (Homo sapiens); test: qHTS assay for inhibitors of recombinant human GCK-GKRP interaction: ADP-Glo assay (AID 743206)
In short: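 GST-GCK and FLAG-GKRP (15 nM each in the dispensed mix, with 2 uM S6P) react with 0.4 mM ATP and 5 mM glucose (final) in Hepes pH 7.6 for 60 min at room temperature. ADP is measured by ADP-Glo luminescence.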

[8] = target: T1, Hexokinase-4 (Homo sapiens) + Glucokinase regulatory protein (Homo sapiens); test: qHTS assay for inhibitors of recombinant human GCK-GKRP interaction: HTRF assay (AID 743207)
In short: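 HTRF read-out (ex 320 nm; 615/665 nm emission) after 60 min RT equilibration of 5 nM GST-GCK, 5 nM FLAG-GKRP, 2 uM S6P, compound and anti-FLAG/anti-GST detection antibodies; signal normalized between DMSO wells with and without GCK.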

[9] = qHTS Assay for Identifying Gametocytocidal Compounds (AID 743244); note: potency is the fitted concentration of half-maximal effect;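 for max response: actives lower the fluorescent signal which means gametocytes are killed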; details: P. falciparum 3D7 stage III-V gametocytes, alamarBlue, 72 h; max response: stronger effect = lower value
In short: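 Compounds are pinned into medium, gametocytes (stage III–V, 3D7, 20,000 cells/well) added, and plates held 72 h at 37 °C in 5% CO2. AlamarBlue follows for 24 h before fluorescence reading.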

[10] = qHTS assay for cell viability of HEK293 cells (AID 743288); details: ATP luminescence (CellTiter-Glo), 18 h; max response: stronger effect = lower value; note: nearly all actives have a fitted effect of over 50% in size
In short: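 Environmental chemicals tested in qHTS format against parental HEK293 cells; 18 h treatment, 37 C; read-out ATP luminescence (CellTiter-Glo), 30 min RT development.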

[11] = qHTS assay for cell viability of the p53RE-bla HCT-116 cell line (AID 743292); note: nearly all actives have a fitted effect of over 55% in size
In short: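 Quantitative high-throughput format: compounds in DMSO were pinned onto p53RE-bla HCT-116 cells (4,000/well) and incubated 16 h at 37 C. Total intracellular ATP, read by CellTiter-Glo luminescence, reflects viable cell number.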

[12] = qHTS profiling of the MIPE4 collection as inhibitors of Plasmodium falciparum (3D7) proliferation (AID 743344; call rule not given here); details: P. falciparum 3D7 in erythrocytes, SYBR Green DNA fluorescence, 72 h; at 28.5 µM (top of the series) unless noted
In short: (§1)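 Erythrocytes infected with P. falciparum (0.3% parasitemia, 2.5% hematocrit) incubated with compounds 72 h at 37 C, 5% CO2. Lysis with saponin/Triton buffer containing SYBR Green I, overnight at room temperature in the dark; DNA fluorescence (485/535 nm) normalised to 0.29 uM artemisinin and DMSO.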

[13] = qHTS profiling of the MIPE4 collection as inhibitors of Plasmodium falciparum (DD2) proliferation (AID 743345; call rule not given here); details: P. falciparum Dd2 in erythrocytes, SYBR Green DNA, 72 h; at 28.5 µM (top of the series) unless noted
In short: as §1

[14] = qHTS profiling of the MIPE4 collection as inhibitors of Plasmodium falciparum (DD2) proliferation (Rep 2) (AID 743346; call rule not given here); details: P. falciparum Dd2 in erythrocytes, SYBR Green DNA, 72 h; at 28.5 µM (top of the series) unless noted
In short: as §1

[15] = qHTS profiling of the MIPE4 collection as inhibitors of Plasmodium falciparum (HB3) proliferation (AID 743347; call rule not given here); details: P. falciparum HB3 in erythrocytes, SYBR Green DNA, 72 h; at 28.5 µM (top of the series) unless noted
In short: as §1

[16] = High-throughput drug toxicity screening in the BPDCN cell line Gen2.2 (AID 1224824; call rule not given here;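 note: cells exposed to compounds for 48 h before reading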); details: Gen2.2 BPDCN cells; at 45.8 µM (top of the series) unless noted
In short: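 CellTiter-Glo luminescence after 48 h compound exposure of Gen2.2 cells; percent activity set with DMSO as 100% and bortezomib (9.2 uM final) as 0%. Cells seeded at 500 per well, RPMI + 10% FBS, 37 °C.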

[17] = qHTS assay for small molecule antagonists of the retinoid-related orphan receptor gamma (ROR-gamma) signaling pathway - cell viability counter screen (AID 720652; active = well fitted curve in the direction sought with a large enough effect in the repeat runs; an effect the other way counts as inactive or inconclusive;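 note: CHO reporter cells with doxycycline-induced ROR-gamma expression; compound exposure lasted 16 hr before ATP read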)
In short: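 CHO cells carrying TET-inducible ROR and RORE-luciferase reporter, plated 5 hr, then dosed with compound plus doxycycline. After 16 hr at 37 C, viability read as intracellular ATP by CellTiter-Glo luminescence.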

SMILES | outcome [1] | outcome [2] | Potency [3] | outcome [4] | max response [5] | Potency [6] | Potency [7] | Potency [8] | max response [9] | max response [10] | Potency [11] | parasite growth, % of DMSO control [12] | parasite growth remaining, % of DMSO control (lower = more inhibition) [13] [%] | parasite growth, % of control (lower = inhibition) [14] | growth, % of control [15] | cell viability, % of control (lower = more cytotoxic) [16] | Potency [17] | Potency [9]
CCOC(=O)C(C)(C)Oc1ccc(Cl)cc1 | inactive | inactive | inactive | inactive | -4.42% (inactive) | inactive | inactive | inactive | 9.62% (inactive) and 0.495% (inactive) | -5.02% (inactive) | inactive | 92.7% | 103 | 78% | 104% | 163% | – | –
C[C@](N)(Cc1ccc(O)c(O)c1)C(=O)O | inactive | inactive | inactive | inactive | -0.408% (inactive) | inactive | inactive | inactive | 9.51% (inactive) | -5.13% (inactive) | inactive | 73.9% | – | 77.2% | 86% | 46.6% | – | –
CC[N+](CC)(CC)CCOc1cccc(OCC[N+](CC)(CC)CC)c1OCC[N+](CC)(CC)CC | inactive | inactive | inactive | – | – | inactive | inactive | inactive | 4.54% (inactive) and -6.53% (inactive) | – | – | – | – | – | – | 124% | – | –
Cn1c(=O)c2[nH]cnc2n(C)c1=O | inactive | inactive | inactive | inactive | 0.323% (inactive) | inactive | inactive | inactive | 2.17% (inactive) and 13.8% (inactive) | 2.06% (inactive) | inactive | – | 102 | – | – | 123% | inactive | –
CC(C)(Oc1ccc(C2CC2(Cl)Cl)cc1)C(=O)O (stereo not given) | inactive | inactive | inactive | inactive | 10.6% (inactive) | inactive | inactive | inactive | 2.49% (inactive) and 6.24% (inactive) | -8.57% (inactive) | inactive | 107% [at 57.5 µM] | – | 92.2% [at 57.5 µM] | 81.2% [at 57.5 µM] | 77.7% [at 92.2 µM] | – | –
O=C(c1ccc(F)cc1)C1CCN(CCn2c(=O)[nH]c3ccccc3c2=O)CC1 | inactive | inactive | inactive | – | – | inactive | inactive | inactive | 7.32% (inactive) and -5.52% (inactive) | – | – | 109% | 19.2 | 104% | 61.3% | 216% | – | –
CC12CC3CC(C)(C1)CC(N)(C3)C2 | inactive | inactive | inactive | – | – | inactive | inactive | inactive | 12.5% (inactive) | – | – | 176% | 23.6 | 122% | 512% | 26.5% | – | –
COc1ccccc1N1CCN(CC(O)COc2cccc3ccccc23)CC1 (stereo not given) | inactive | inactive | inactive | – | – | inactive | inactive | inactive | 7.63% (inactive) and 7.03% (inactive) | – | – | 64.9% | 98.8 | 65.8% | 74.7% | 156% | – | –
COc1ccccc1OCCNCC(O)COc1cccc2[nH]c3ccccc3c12 (stereo not given) | inactive | inactive | inactive | – | – | inactive | inactive | inactive | 6.87% (inactive) and 32.1% (inactive) | – | – | 16.5% | 17.9 | 20.7% | 5.04% | 167% | – | –
Clc1ccc2nsnc2c1NC1=NCCN1 | inactive | inactive | inactive | – | – | inactive | inactive | inactive | 11.7% (inactive) and 4.37% (inactive) | – | – | 73.6% | 98.6 | 45.7% | 67.7% | 64.1% | – | –
COc1cc2nc(N3CCN(C(=O)c4ccco4)CC3)nc(N)c2cc1OC | inactive | inactive | inactive | – | – | inactive | inactive | inactive | – | – | – | 4.68% | 20.6 | 8.89% | 2.87% | 8.89% | – | 11.2 µM (active)
CN1CCN(CCCN2c3ccccc3Sc3ccc(Cl)cc32)CC1 | inactive | inactive | inactive | – | – | inactive | inactive | inactive | – | – | – | 6.12% | – | 28.4% | 7.64% | 107% | – | –
COc1cc2nc(N(C)CCCNC(=O)C3CCCO3)nc(N)c2cc1OC (stereo not given) | inactive | inactive | inactive | – | – | – | inactive | inactive | 19.8% (inactive) and 12.7% (inactive) | – | – | 64% | 88.3 | 63% | 67.3% | 230% | – | –
O=C1N(c2ccccc2)c2ccccc2C1(Cc1ccncc1)Cc1ccncc1 | inactive | inactive | inactive | – | – | inactive | inactive | inactive | -4.76% (inactive) and 23.2% (inactive) | – | – | 105% | 86.2 | 120% | 106% | 266% | – | –
COC(=O)Nc1nc2ccc(C(=O)c3cccs3)cc2[nH]1 | inactive | inactive | inactive | – | – | – | inactive | inactive | 22.4% (inactive) and 23.7% (inactive) | – | – | 54.5% | 93.5 | 91.6% | 80% | 19.7% | – | –
CC(CCc1ccc(O)cc1)NCCc1ccc(O)c(O)c1 (stereo not given) | inactive | inactive | inactive | – | – | – | inactive | inactive | 27.1% (inactive) | – | – | 52.3% | 64.4 | 62.7% | 92.8% | 5% | – | –
